{
  "source": "the supplement of paper PMC6555819",
  "data": [
    {"tested_on": "RARa homodimer (NR concentration 270 nM)", "assay": "PBM binding z-score (relative to random genomic background probes); higher = stronger binding; sequences stand for … in GC…GCGATTGACAGCGTAGAATGAAGG", "how_it_was_run": "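Antibodies against each partner of ligand-free nuclear receptor dimers (one per run) detected binding on custom Agilent 4×180K protein-binding microarrays after 1 h incubation. The double-stranded probes had 34-nt variable regions carrying direct-repeat seeds, single-nucleotide variants, half-site ablations and random human genomic background sequences. Binding z-scores, from regression-normalized fluorescence, use the random background probes as reference.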", "values": [
      {"sequence": "TCTCGGAGGACACGACAGGTCAGAGCTCGACATC", "PBM binding z-score": 0.0819},
      {"sequence": "CCTCGGAGGACTGAAGGTCAGAGCTGTCCGCTTT", "PBM binding z-score": -0.166},
      {"sequence": "TCGGACAGGTGAAGGTAACTCAGGTACGCAGTCG", "PBM binding z-score": 0.257},
      {"sequence": "CCGTACGGGTCACTCCAGGTTATAGCATCGGAGT", "PBM binding z-score": -0.104},
      {"sequence": "TCGAGTAGGTTAGGGGAATTCAGAATGGCGTCGA", "PBM binding z-score": 0.338},
      {"sequence": "CGTTACGGGTCACGAGGTTATAGCACGACGAGCG", "PBM binding z-score": 0.803},
      {"sequence": "GGAACGAGGACATTCGAGTTGATAGCATGGCGAT", "PBM binding z-score": -0.136},
      {"sequence": "CGTCAAAGTTCTACTAAGGTAACGTAAAGCACGC", "PBM binding z-score": -0.131},
      {"sequence": "TCATATAGGTAAAGGTGACAGTCGAACGATATGA", "PBM binding z-score": 0.76},
      {"sequence": "CTCGAAAGGTCGTGCTCAGGAGAGTATACCAAAC", "PBM binding z-score": 0.362},
      {"sequence": "GGAACGAGGGCATTCGAGTTTATAGCATGGCGAT", "PBM binding z-score": -0.16},
      {"sequence": "GATACAGGGTCACGGCCAGAGTACGCGTATTGAT", "PBM binding z-score": 0.744},
      {"sequence": "ATATGTAAGTTATCGGGTCATTCAGTTTGCGCAT", "PBM binding z-score": 1.29},
      {"sequence": "TCACCAAGGTGAGCTGAGGTCGTTGATCCAACTC", "PBM binding z-score": -0.943},
      {"sequence": "GCATATCGGTAATACAAGGTGAAAGTCCGATTGT", "PBM binding z-score": 0.00157},
      {"sequence": "ACAGACAGGTGATGAAGGTCACTCAGGCTATCAT", "PBM binding z-score": 0.664},
      {"sequence": "ACAGACAGGTGCTGAAGGTAACTCAGGCTATCAT", "PBM binding z-score": -0.406},
      {"sequence": "CCTTACGGGTCAAGGTTCTAGCACGGGTGGTACG", "PBM binding z-score": 0.251},
      {"sequence": "ACTAGCAGGCAAAGTTTGGGTCACTCAAACAAAG", "PBM binding z-score": -0.701},
      {"sequence": "GATACAGGGTCAGCTAGAGGCCAGGGTATGGAAA", "PBM binding z-score": 0.0773},
      {"sequence": "ACTAGCAGGCCAAGTTTGCGTCACTCAAACAAAG", "PBM binding z-score": -0.243},
      {"sequence": "GTACCAAGGTGAATAGGTAGTTGATGAGTAGGCG", "PBM binding z-score": 0.745}
    ]}
  ]
}
